The values that follow come from the supplement of paper PMC13380429.

Counter-ions that a name gives are not always drawn. A number with no mark means an inactive call.

The subject of the test is Vero E6 infected with SARS-CoV-2. Description: inhibition of SARS-CoV-2 cytopathic effect; higher = more antiviral protection, active = above 15. Particulars: 48 h.

With `C[N+]1(C)CCC(OC(=O)C(c2ccccc2)c2ccccc2)CC1`, the “inhibition of SARS-CoV-2 cytopathic effect” value (“inhibition” below) (1 nM) was -1.59%; the “inhibition” value (8.33 nM) was 2.05%; the “inhibition” value (100 nM) is 1.2%; the “inhibition” value (833.33 nM) was 1.67%; the “inhibition” value (10000 nM) is 1.67%.

For `CN1[C@@H]2CC[C@H]1C[C@@H](OC(c1ccc(F)cc1)c1ccc(F)cc1)C2` [3-alpha-bis-(4-fluorophenyl)-methoxytropane], the “inhibition” value (1 nM) was 0.13%; the “inhibition” value (8.33 nM) is 1.33%; the “inhibition” value (100 nM) is -2.46%; the “inhibition” value (833.33 nM) was -1.34%; the “inhibition” value (10000 nM) was -5.09%.

Turning to `O=c1[nH]c(=O)n([C@H]2C[C@H](O)[C@@H](CO)O2)cc1F` [floxuridine], the “inhibition” value reads like this: (1 nM) 1.42%; (8.33 nM) 1.34%; (100 nM) -1.95%; (833.33 nM) -2.04%; (10000 nM) -4.05%.

On to `Nc1nc(=O)n([C@H]2C[C@H](O)[C@@H](CO)O2)cc1Cl` [cytochlor], for which the “inhibition” value by setting is: (1 nM) 0.97%; (8.33 nM) 0.46%; (100 nM) 0.45%; (833.33 nM) 1.92%; (10000 nM) -1.33%.

In the case of `CC/C(=C(\c1ccc(O)cc1)c1ccc(OCCNC)cc1)c1ccccc1` [Endoxifen HCl], the “inhibition” value was -1.34% (1 nM); 7.36% (8.33 nM); 10.6% (100 nM); -0.77% (833.33 nM); 57% (active) (10000 nM).

`N[C@@H](CSCCCO)C(=O)O` [fudosteine]: the “inhibition” value is 0.08% (1 nM); 1.3% (8.33 nM); 0.76% (100 nM); 1.15% (833.33 nM); -1.74% (10000 nM).

Regarding `CN1CCN(Cc2ccc(Nc3ncc(Cl)c(Nc4ccccc4S(=O)(=O)N(C)C)n3)cc2)CC1`, the “inhibition” value reads like this: (1 nM) 1.64%; (8.33 nM) 0.81%; (100 nM) 2.68%; (833.33 nM) -8.19%; (10000 nM) -10.2%.

Turning to `CCCCCCCC/C=C\CCCCCCCC(=O)NCCO` [oleoylethanolamide], the “inhibition” value (1 nM) is 1.05%; the “inhibition” value (8.33 nM) is -0.89%; the “inhibition” value (100 nM) is -0.87%; the “inhibition” value (833.33 nM) is 0.17%; the “inhibition” value (10000 nM) was -4.33%.

Consider `O=C1C2CC=CCC2C(=O)N1SC(Cl)(Cl)Cl` (stereo not given) [captan], for which the “inhibition” value runs as follows: (1 nM) 1.85%; (8.33 nM) 4.35%; (100 nM) 4.16%; (833.33 nM) 4.29%; (10000 nM) 7.49%.

For `c1cnc2c([O][Ga]([O]c3cccc4cccnc34)[O]c3cccc4cccnc34)cccc2c1` [gallium-triquinolin-8-olate], the “inhibition” value reads like this: (1 nM) -0.23%; (8.33 nM) 1.56%; (100 nM) -0.49%; (833.33 nM) 4.98%; (10000 nM) 3.63%.

As for `Cc1ncc(NC(=O)c2ccc(CN3CCN(C)CC3)c(C(F)(F)F)c2)cc1Nc1nccc(-c2cccnc2)n1` [flumatinib], the “inhibition” value was 2.56% (1 nM); -0.34% (8.33 nM); 1.46% (100 nM); 3.69% (833.33 nM); 66.1% (active) (10000 nM).

Regarding `Nc1ncnc2c1ncn2[C@@H]1O[C@H](COP(=O)(O)O)[C@@H](O)[C@H]1O` [adenosine-phosphate], the “inhibition” value by setting is: (1 nM) -6.5%; (8.33 nM) -1.98%; (100 nM) -4.25%; (833.33 nM) -3.83%; (10000 nM) -12.6%.

For the compound `CC[N+](CC)(CC)CCOc1cccc(OCC[N+](CC)(CC)CC)c1OCC[N+](CC)(CC)CC` [gallamine-triethiodide], the “inhibition” value is 0.22% (1 nM); 3.57% (8.33 nM); 3.37% (100 nM); 2.88% (833.33 nM); -1.08% (10000 nM).

For `CCn1c(=O)[nH]c2cc(Cl)c(Cl)cc21`, the “inhibition” value (1 nM) was 0.36%; the “inhibition” value (8.33 nM) is 1.8%; the “inhibition” value (100 nM) was 0.73%; the “inhibition” value (833.33 nM) is -2.68%; the “inhibition” value (10000 nM) is -2.08%.

Regarding `CS(=O)(=O)c1cccc(CNc2nc(Nc3ccc4c(c3)CCC(=O)N4)ncc2C(F)(F)F)c1`, the “inhibition” value was -1.14% (1 nM); -1.29% (8.33 nM); 0.06% (100 nM); 1.33% (833.33 nM); -3.75% (10000 nM).

With `OC[C@H]1O[C@H](O[C@H]2O[C@H](CO)[C@@H](O)[C@H](O)[C@H]2O)[C@H](O)[C@@H](O)[C@@H]1O` [cabaletta], the “inhibition” value is 1.34% (1 nM); 3.4% (8.33 nM); 5.33% (100 nM); 3.33% (833.33 nM); 0.76% (10000 nM).

For the compound `CNCCn1c(=O)c2cc(OC)c(OC)cc2c2cnc3cc4c(cc3c21)OCO4`, the “inhibition” value was 3.31% (1 nM); 1.57% (8.33 nM); -1.27% (100 nM); -9.93% (833.33 nM); -15.7% (10000 nM).

On to `CC(C)c1cc(-c2n[nH]c(=O)n2-c2ccc3c(ccn3C)c2)c(O)cc1O` [ganetespib], for which the “inhibition” value was -2.33% (1 nM); -3.79% (8.33 nM); -1.43% (100 nM); -1.16% (833.33 nM); -7.9% (10000 nM).
